High-throughput results from PubChem BioAssay.
Shown are actives, neighbours in structure and some others; about 28% of the full set was active somewhere.
CYP2C19 activ = increases human CYP2C19 enzyme activity. P33261. AID 1025. recombinant CYP2C19, luciferin-H EGE luminescence; hits give high values; 0 = fully inhibited enzyme, 1 = untreated enzyme. activation factor at 5 µM. 96,000 tested, under 10 active;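 active = activation factor of at least 2 at 5 µM in the primary screen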
Target sequence (P33261 whole entry, looked up): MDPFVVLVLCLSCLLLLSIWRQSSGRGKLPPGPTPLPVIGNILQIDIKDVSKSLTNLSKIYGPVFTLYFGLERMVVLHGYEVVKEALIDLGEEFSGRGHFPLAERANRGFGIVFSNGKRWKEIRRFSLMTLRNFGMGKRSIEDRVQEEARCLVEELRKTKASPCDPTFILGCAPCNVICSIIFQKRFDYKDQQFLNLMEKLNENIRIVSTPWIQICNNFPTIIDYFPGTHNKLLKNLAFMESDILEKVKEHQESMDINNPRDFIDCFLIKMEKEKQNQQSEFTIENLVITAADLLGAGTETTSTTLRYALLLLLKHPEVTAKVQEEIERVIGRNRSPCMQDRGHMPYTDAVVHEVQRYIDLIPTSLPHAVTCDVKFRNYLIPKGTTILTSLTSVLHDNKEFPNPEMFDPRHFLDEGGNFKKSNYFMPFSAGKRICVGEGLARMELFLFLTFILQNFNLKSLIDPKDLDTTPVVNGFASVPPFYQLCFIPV
CYP2C9 act = activators of human CYP2C9; P11712; recombinant CYP2C9, luciferin-H conversion, luminescence; hits give high values; factor 1 = untreated enzyme, 0 = blocked; activation factor at 5 µM; 96,000 tested, 1.4% active;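 active = activation factor of 2 or more for CYP2C9 at a 5 µM dose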
CYP2C19 inh = human CYP2C19 inhibition. P33261. CYP2C19 Supersomes, luciferin-H EGE luminescence, 30 min. inhibition, % at 5 µM. 96,000 tested, 21% active. AID 778;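 active = CYP2C19 inhibition above a set limit at 5 µM in the primary screen, cut at about 50% in these data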
CYP2C9 inhib = blocks human cytochrome P450 2C9; P11712; CYP2C9 Supersomes, luciferin-H conversion, luminescence; inhibition, % at 5 µM; 96,000 tested, 20% active; AID 777;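 active = blocking of liver enzyme CYP2C9 beyond about 50% at 5 µM, limit read from the data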
CD11b adhes inh = CD11b/CD18-fibrinogen binding inhibition; P05107+P11215; AID 1497; K562 CD11b/CD18 adhesion to fibrinogen, ATPlite luminescence; Mn2+ added to activate the integrin; inhibition, % at 10 µM; 93,000 tested, 0.54% active;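 active = primary inhibition of 50% or more at 10 µM, then 40% or more on retest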
CD11b adhes enh = enhancers of human CD11b/CD18 binding to fibrinogen | P05107+P11215 | K562 CD11b/CD18 adhesion to fibrinogen, ATPlite luminescence | activation, % at 10 µM | 93,000 tested, 0.07% active | AID 1499;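 active = 10 µM primary screen giving 50% or more activity, confirmed by 40% or more on retest at that dose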
Hits are given with their value; - = inactive; . = no result shown.

SMILES	CYP2C19 activ	CYP2C9 act	CYP2C19 inh	CYP2C9 inhib	CD11b adhes inh	CD11b adhes enh
CC1(C)OC(=O)C(=CNc2ncccn2)C(=O)O1	-	-	-	-	-	-
Cc1ccc(C)c(N(CC(=O)NC2CCCC2)C(=O)CCCC(=O)Nc2ccccn2)c1	-	-	80.1	83.4	-	-
NC(=O)Cn1c2[n+](c3ccccc31)CC(O)CS2 (stereo unspecified)	-	-	-	-	-	-
CCOC(=O)CSc1nnc(CSc2nc(N)c3c(C)c(C)sc3n2)n1-c1ccccc1	.	.	.	.	-	-
COc1cc(C(=O)NCc2ccco2)cc(OC)c1OC	-	-	-	-	-	-
CCN=C(NCC)SC1CC(=O)N(c2ccc(OC)cc2)C1=O (stereo unspecified)	-	-	70	-	-	-
CCOC(=O)c1[nH]c2ccc(OC)cc2c1NC(=O)c1ccc2c(c1)OCO2	-	-	62	-	-	-
COC(=O)C1=CNC=C(C(=O)OC)C1c1cccc(OC)c1	-	-	86	79	-	-
Cc1ccc(S(=O)(=O)N2CCN(C3CC(=O)N(Cc4ccccc4)C3=O)CC2)cc1C (stereo unspecified)	-	-	60	-	-	-
Fc1ccc(-c2n[nH]c(=S)n2/N=C/c2c[nH]c3ccccc23)cc1	.	.	.	.	-	-
CCCCOC(=O)NC1CCS(=O)(=O)C1 (stereo unspecified)	-	-	-	-	-	-
O=C(c1ccccc1)c1cc2ccc(O)cc2oc1=O	-	-	93	80	.	.
O=C(N/N=C/c1ccc([N+](=O)[O-])o1)c1cc(-c2cccc(Br)c2)nc2ccccc12	-	-	-	56.2	.	.
Cc1ccc(NC(=O)CNc2ccc(Cl)cc2F)cc1	.	.	.	.	-	-
CCn1cc(Br)c(C(=O)NC(C)c2ccccc2)n1 (stereo unspecified)	-	-	-	-	-	-
Cc1nc2ccc(S(=O)(=O)NCC(=O)N3CCCC(C)C3)cc2s1 (stereo unspecified)	-	-	-	-	-	-
Cc1cccc(N2CCN(C(=O)CCn3c(=S)[nH]c4cc5c(cc4c3=O)OCO5)CC2C)c1 (stereo unspecified)	-	-	-	53	-	-
COc1ccc(NC(=O)N2CCCc3ccccc32)cc1	-	-	68.7	-	-	-
Cc1nn2c(N3CCCC3)cc(C(C)C)nc2c1-c1ccccc1	-	-	-	-	-	-
O=C(CSc1ccc(Cl)cc1)Nc1ccc(N2CCN(C(=O)c3ccco3)CC2)cc1	-	-	-	63.8	-	-
O=C(ONC1=NCCCCC1)c1ccc(Cl)cc1	-	-	-	-	-	-
CCn1c(C(=O)NCCCN2CCc3ccccc3C2)cc2sccc21	-	-	64	-	-	-
Cn1c(=O)c2cc(S(=O)(=O)NCCC(=O)NCCC3=CCCCC3)ccc2n(C)c1=O	-	-	-	-	-	-
Cc1cccc(Cn2c(Cc3ccccc3)nc3ccccc32)c1	.	.	.	.	-	-
COC(=O)c1ccccc1NC(=O)CSCC(=O)Nc1ccc(F)cc1	-	-	59	-	-	-
SMILES	CYP2C19 activ	CYP2C9 act	CYP2C19 inh	CYP2C9 inhib	CD11b adhes inh	CD11b adhes enh
Cn1c(SCC(=O)C(C)(C)C)nnc1-c1ccncc1	-	-	87	63	-	-
COc1ccc(NC(=O)c2ccc(CN(c3cc(Cl)ccc3C)S(=O)(=O)c3ccccc3)cc2)cc1OC	-	-	-	65.8	-	-
CC(C)(C)n1ncc2c(=O)n(CC(=O)N3CCN(c4ccccc4)CC3)cnc21	-	-	-	-	-	-
COc1ccccc1N(CC(O)CN1C(=O)NC(C)(C)C1=O)S(=O)(=O)c1ccc(C)cc1 (stereo unspecified)	-	-	94	60	-	-
O=C1CC2(CCCCC2)Oc2ccc(O)cc21	-	-	60.0	-	-	-
N/C(Cc1ccc([N+](=O)[O-])cc1)=N\OC(=O)c1ccc([N+](=O)[O-])cc1	-	-	-	-	-	-
OCCNc1ncnc2c1ncn2Cc1ccccc1	-	-	-	-	-	-
CCOC(=O)CC(=O)CSc1[nH]c(=O)cc(C)c1C#N	-	-	-	-	-	-
O=C(N/N=C/c1ccc2ccccc2c1)c1ccc(COc2ccc3c(c2)CCC3)o1	-	-	-	-	.	.
